Reference: PubChem BioAssay AID624098 (National Center for Advancing Translational Sciences (NCATS), 2012)
Results filed as inconclusive are left out. Activity calls are given as the source filed them.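 Rule for the calls: active = immobility above 50% at 10 µM after 1 hour; inconclusive = immobility from 15% to 50% at 1 hour; inactive = immobility below 15%.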

Assay: Assay for General Anesthetic Phenotype in Xenopus Tadpoles
Conditions: startle-response immobility, 1 h, at 10 µM, stronger effect = higher value
Excerpt: Anesthetic development has remained a largely empirical process. There are growing concerns about the cognitive effects of known general anesthetics and acceleration of the onset of neurodegenerative disease. The compounds' toxicity and multiple specific binding targets in the mammalian brain [4] has made them less attractive as drug leads. This assay was designed for the in vivo follow-up testing of compounds in tadpoles. References: [1] S.L. Bianchi, T. Tran, C. Liu, S. Lin, Y. Li, J.M. Keller, R.G. Eckenhoff, and M.F. Eckenhoff, Brain and behavior changes in 12-month-old Tg2576 and nontransgenic mice exposed to anesthetics. Neurobiol Aging 29 (2008) 1002-10. Z. Xie, Y. Dong, U. Maeda, R.D. Moir, W. Xia, D.J. Culley, G. Crosby, and R.E. Tanzi, The inhalation anesthetic isoflurane induces a vicious cycle of apoptosis and amyloid beta-protein accumulation. J Neurosci 27 (2007) 1247-54. P. Honegger, and J.M. Matthieu, Selective toxicity of the general anesthetic propofol for GABAergic neurons in rat brain cell cultures. J Neurosci Res 45 (1996) 631-6. M.F. Eckenhoff, K. Chan, and R.G. Eckenhoff, Multiple specific binding targets for inhaled anesthetics in the mammalian brain. J Pharmacol Exp Ther 300 (2002) 172-9. C.A. Butts, J. Xi, G. Brannigan, A.A. Saad, S.P. Venkatachalan, R.A. Pearce, M.L. Klein, R.G. Eckenhoff, and I.J. Dmochowski, Identification of a fluorescent general anesthetic, 1-aminoanthracene. Proc Natl Acad Sci U S A 106 (2009) 6501-6. W.A. Lea, J. Xi, A. Jadhav, L. Lu, C.P. Austin, A. Simeonov, and R.G. Eckenhoff, A high-throughput approach for identification of novel general anesthetics. PLoS One 4 (2009) e7150.
Pre-limb bud Xenopus tadpoles were obtained in large batches from Nasco, Inc. Batches of 10 tadpoles were placed in 20 mm Petri dishes with approximately 20 ml of pond water ("pond water" is approximately a 20-fold dilution of Ringers saline solution). Compounds were added to the pond water from DMSO stock to obtain 100, 10 and 1 microM concentrations. Tadpoles were then incubated with these solutions for 1 hour, and then scored for "anesthesia". Anesthesia in this case is lack of movement in response to a sharp tap on the Petri dish lid, i.e., a lack of startle response. This correlates well to the loss of righting reflex in rodents and the loss of consciousness in humans. The pond water is then changed, and the return of a startle response is monitored for 24 hours. Immobility at 24 hours is considered death.

**Q.** With `O=C(Cn1nc(-c2ccc(OC(F)(F)F)cc2)ccc1=O)NCCc1ccccc1` as the compound, how does the immobility read?
**A.** The immobility was 80% (active).

**Q.** With `COc1ccc(-c2ccc(=O)n(CC(=O)NCCc3ccccc3)n2)cc1` as the compound, how does the immobility read?
**A.** Its immobility is 75% (active).

**Q.** Which immobility does the source give for `Cc1ccc(-c2ccc(=O)n(CC(=O)NCCc3ccccc3)n2)cc1` here?
**A.** Its immobility is 90% (active).

**Q.** Which immobility does the source give for `CC(C)(C)c1ccc(-c2ccc(=O)n(CC(=O)NCCc3ccccc3)n2)cc1` here?
**A.** The immobility was 90% (active).

**Q.** With `CC(C)Oc1ccc(-c2ccc(=O)n(CC(=O)NCCc3ccccc3)n2)cc1` as the compound, how does the immobility read?
**A.** Its immobility is 95% (active).

**Q.** Which immobility does the source give for `O=C(Cn1nc(-c2ccc(C(F)(F)F)cc2)ccc1=O)NCCc1ccccc1` here?
**A.** The immobility was 0% (inactive).

**Q.** With `CC(C)c1ccc(=O)n(CC(=O)NCCc2ccccc2)n1` as the compound, how does the immobility read?
**A.** The immobility was 0% (inactive).

**Q.** For `O=C(Cn1nc(-c2cccnc2)ccc1=O)NCCc1ccccc1`, which immobility is on record?
**A.** The immobility was 0% (inactive).

**Q.** For `CN(C)c1ccc(-c2ccc(=O)n(CC(=O)NCCc3ccccc3)n2)cc1`, which immobility is on record?
**A.** The immobility was 0% (inactive).

**Q.** Which immobility does the source give for `COc1ccccc1-c1ccc(=O)n(CC(=O)NCCc2ccccc2)n1` here?
**A.** The immobility was 5% (inactive).

**Q.** Which immobility does the source give for `O=C(Cn1nc(-c2ccc(F)cc2)ccc1=O)NCCc1ccccc1` here?
**A.** The immobility was 5% (inactive).

**Q.** For `C[S+](=O)([O-])c1ccc(-c2ccc(=O)n(CC(=O)NCCc3ccccc3)n2)cc1`, which immobility is on record?
**A.** Its immobility is 5% (inactive).

**Q.** With `Cc1ccc(-c2ccc(=O)n(CC(=O)NCCc3ccccc3)n2)cn1` as the compound, how does the immobility read?
**A.** The immobility was 0% (inactive).

**Q.** For `N#Cc1ccc(-c2ccc(=O)n(CC(=O)NCCc3ccccc3)n2)cc1`, which immobility is on record?
**A.** Its immobility is 0% (inactive).

**Q.** Which immobility does the source give for `O=C(Cn1nc(-c2ccncc2)ccc1=O)NCCc1ccccc1` here?
**A.** Its immobility is 5% (inactive).

**Q.** Which immobility does the source give for `O=C(Cn1nc(-c2ccc3c(c2)OCO3)ccc1=O)NCCc1ccccc1` here?
**A.** The immobility was 0% (inactive).

**Q.** With `CC(C)COc1ccc(-c2ccc(=O)n(CC(=O)NCCc3ccccc3)n2)cc1` as the compound, how does the immobility read?
**A.** The immobility was 100% (active).

**Q.** With `Cc1ccccc1-c1ccc(=O)n(CC(=O)NCCc2ccccc2)n1` as the compound, how does the immobility read?
**A.** The immobility was 0% (inactive).

**Q.** With `Cc1ccc(=O)n(CC(=O)NCCc2ccccc2)n1` as the compound, how does the immobility read?
**A.** Its immobility is 5% (inactive).

**Q.** For `O=C(Cn1nc(C2CC2)ccc1=O)NCCc1ccccc1`, which immobility is on record?
**A.** Its immobility is 0% (inactive).

Same assay, conditions: startle-response immobility, 1 h, measured here: 24 h immobility, toxicity/death, at 10 µM

**Q.** With `O=C(Cn1nc(-c2ccc(OC(F)(F)F)cc2)ccc1=O)NCCc1ccccc1` as the compound, how does the immobility read?
**A.** Its immobility is 10%.

**Q.** For `COc1ccc(-c2ccc(=O)n(CC(=O)NCCc3ccccc3)n2)cc1`, which immobility is on record?
**A.** The immobility was 5%.

**Q.** With `Cc1ccc(-c2ccc(=O)n(CC(=O)NCCc3ccccc3)n2)cc1` as the compound, how does the immobility read?
**A.** Its immobility is 0%.

**Q.** For `CC(C)(C)c1ccc(-c2ccc(=O)n(CC(=O)NCCc3ccccc3)n2)cc1`, which immobility is on record?
**A.** The immobility was 10%.

**Q.** Which immobility does the source give for `CC(C)Oc1ccc(-c2ccc(=O)n(CC(=O)NCCc3ccccc3)n2)cc1` here?
**A.** Its immobility is 5%.

**Q.** Which immobility does the source give for `O=C(Cn1nc(-c2ccc(C(F)(F)F)cc2)ccc1=O)NCCc1ccccc1` here?
**A.** Its immobility is 5%.

**Q.** Which immobility does the source give for `CC(C)c1ccc(=O)n(CC(=O)NCCc2ccccc2)n1` here?
**A.** The immobility was 5%.

**Q.** Which immobility does the source give for `O=C(Cn1nc(-c2cccnc2)ccc1=O)NCCc1ccccc1` here?
**A.** Its immobility is 15%.

**Q.** For `CN(C)c1ccc(-c2ccc(=O)n(CC(=O)NCCc3ccccc3)n2)cc1`, which immobility is on record?
**A.** Its immobility is 10%.

**Q.** For `COc1ccccc1-c1ccc(=O)n(CC(=O)NCCc2ccccc2)n1`, which immobility is on record?
**A.** The immobility was 15%.

**Q.** Which immobility does the source give for `O=C(Cn1nc(-c2ccc(F)cc2)ccc1=O)NCCc1ccccc1` here?
**A.** The immobility was 0%.

**Q.** Which immobility does the source give for `C[S+](=O)([O-])c1ccc(-c2ccc(=O)n(CC(=O)NCCc3ccccc3)n2)cc1` here?
**A.** Its immobility is 5%.

**Q.** With `Cc1ccc(-c2ccc(=O)n(CC(=O)NCCc3ccccc3)n2)cn1` as the compound, how does the immobility read?
**A.** The immobility was 0%.

**Q.** With `N#Cc1ccc(-c2ccc(=O)n(CC(=O)NCCc3ccccc3)n2)cc1` as the compound, how does the immobility read?
**A.** The immobility was 5%.

**Q.** With `O=C(Cn1nc(-c2ccncc2)ccc1=O)NCCc1ccccc1` as the compound, how does the immobility read?
**A.** The immobility was 10%.

**Q.** For `O=C(Cn1nc(-c2ccc3c(c2)OCO3)ccc1=O)NCCc1ccccc1`, which immobility is on record?
**A.** Its immobility is 0%.

**Q.** Which immobility does the source give for `CC(C)COc1ccc(-c2ccc(=O)n(CC(=O)NCCc3ccccc3)n2)cc1` here?
**A.** Its immobility is 0%.

**Q.** With `Cc1ccccc1-c1ccc(=O)n(CC(=O)NCCc2ccccc2)n1` as the compound, how does the immobility read?
**A.** The immobility was 10%.

**Q.** With `Cc1ccc(=O)n(CC(=O)NCCc2ccccc2)n1` as the compound, how does the immobility read?
**A.** Its immobility is 15%.

**Q.** For `O=C(Cn1nc(C2CC2)ccc1=O)NCCc1ccccc1`, which immobility is on record?
**A.** The immobility was 5%.
